# Laboratory results: PubChem BioAssay (NCI)
# Compounds without any hit were thinned out: in the full panel of roughly 79,000, 15% have a hit. Unmarked numbers belong to inactive results. The source made the active and inactive calls. Rule as the data show it: active = growth inhibition above about 70%; inactive = the rest.
# Assay: NCI Yeast Anticancer Drug Screen. Data for the mec2-1 strain (AID 157)
# Conditions: S. cerevisiae mec2-1 strain, at 11.0 µM, active compounds read high
# Method in brief: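 Test agents were screened against the mec2-1 yeast strain, with defined DNA repair or cell cycle alteration. Growth was scored as inhibition against vehicle-only controls.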
row,SMILES,growth inhibition
1,CC(CN(C)C)C(=O)/C=C/c1ccc(Cl)c(Cl)c1 (configuration not stated),14%
2,CCCCCCNCCCNc1c2cc(OC)ccc2nc2cccc([N+](=O)[O-])c12,73% (active)
3,NC(=S)N1N=C2c3ccccc3CC[C@H]2[C@@H]1c1ccc(Cl)cc1,23%
4,C/C(=N/NC(=S)Nc1ccccc1C)c1ccccn1,-9%
5,O=C1/C(=C/c2ccc(Cl)c(Cl)c2)CNC/C1=C\c1ccc(Cl)c(Cl)c1,41%
6,CC(C)OP(=O)(OC(C)C)C(=NCCO)NNc1ccc([N+](=O)[O-])cc1,-19%
7,N#CCC(=O)N/N=C(\c1ccccc1)C(c1ccccc1)C1(O)C(=O)Nc2c(Cl)ccc(Cl)c21 (configuration not stated),4%
8,CC(C)(CN1CCCCC1)C(=O)CC(SCCS(=O)(=O)O)c1ccccc1 (configuration not stated),0%
9,COC1=CCC23C(=O)C=CC(=O)C2(C1)C(=O)c1ccccc1C3=O (configuration not stated),-11%
10,CCCCN(CCCC)c1ccc(N=Nc2ccc(S(=O)(=O)O)cc2)cc1,77% (active)
11,c1ccc2nc3c(nc2c1)sc1ccccc13,41%
12,O=C1c2ccccc2-c2ccc(N=Cc3ccccc3)cc21,-3%
13,CNC(=S)N/N=C(/C)CCC/C(C)=N/NC(=S)NC,53%
14,Nc1ccc(/C=C/c2ccc3cccnc3c2)cc1,-3%
15,COc1ccc2c3c1OC(C)C31CC(=O)CCC1CC2 (configuration not stated),-3%
16,CCOC(=O)Nc1ccc(C)c(NC(=O)OCC)c1,11%
17,CCN(CC)CCNc1ccc2nc(C)n3c4ccc(OC)cc4c(=O)c1c23,37%
18,C[N+](C)([O-])CCCNc1c2ccccc2nc2cccc([N+](=O)[O-])c12,93% (active)

row,SMILES,growth inhibition
1,O=C(c1cc(=O)c2ccc(O)cc2o1)c1ccc(Cl)cc1Cl,5%
2,CCCNC(=O)OCc1c(COC(=O)NCCC)c(-c2ccc(Cl)c(Cl)c2)n2c1CCC2,-31%
3,O=C(Cc1ccccc1)NN1C(=O)C(Cl)C1c1cc(Br)cc(Br)c1O (configuration not stated),95% (active)
4,CCOC(=O)C(Cc1c2ccccc2cc2ccccc12)(NC(C)=O)C(=O)OCC,-1%
5,O=[N+]([O-])/C=C/c1cc2ccc3ccccc3c2[nH]1,63%
6,Fc1ccc(Nc2ccc3ccccc3c2)cc1,-3%
7,O=S1(=O)CCC2=CC(C(F)(F)F)=CC(C(F)(F)F)=CN21,81% (active)
8,O=C(Cc1ccccc1)NNc1nc(NNC(=O)c2ccncc2)nc(Nc2ccc([N+](=O)[O-])cc2)n1,27%
9,CCCCS/C(=C(/C#N)C(N)=O)c1cc2c([nH]1)CCCC2,-17%
10,O=C(O)c1ccccc1C(=O)OC1CCc2ccccc2C1 (configuration not stated),-11%
11,CCOC(=O)/C(=C\c1cccc(C)c1)C(C)=O,71% (active)
12,NC(=S)N/N=C1\c2ccccc2CCC1CCC1(O)CCc2ccccc2C1=O (configuration not stated),16%
13,Cc1cccc2c(Cl)c3cccc(C)c3nc12,-10%
14,CC(C)OC(=O)NNc1c(Cl)cc(Cl)cc1Cl,0%
15,Nc1ccc2c(c1)C(=O)c1c(F)cccc1-2,18%
16,N#CSCC1COc2ccccc2O1 (configuration not stated),-5%
17,Cc1ccc(S(=O)(=O)NC(=O)C2C(=O)CC3(CCCCC3)CC2=O)cc1,20%
18,CC1=NN(C(=O)c2ccccc2O)C(=O)/C1=C/c1ccco1,75% (active)

# Same assay, conditions: S. cerevisiae mec2-1 strain, at 33.0 µM, active compounds read high
row,SMILES,growth inhibition
1,CC(CN(C)C)C(=O)/C=C/c1ccc(Cl)c(Cl)c1 (configuration not stated),48%
2,CCCCCCNCCCNc1c2cc(OC)ccc2nc2cccc([N+](=O)[O-])c12,94% (active)
3,NC(=S)N1N=C2c3ccccc3CC[C@H]2[C@@H]1c1ccc(Cl)cc1,58%
4,C/C(=N/NC(=S)Nc1ccccc1C)c1ccccn1,-9%
5,O=C1/C(=C/c2ccc(Cl)c(Cl)c2)CNC/C1=C\c1ccc(Cl)c(Cl)c1,74% (active)
6,CC(C)OP(=O)(OC(C)C)C(=NCCO)NNc1ccc([N+](=O)[O-])cc1,20%
7,N#CCC(=O)N/N=C(\c1ccccc1)C(c1ccccc1)C1(O)C(=O)Nc2c(Cl)ccc(Cl)c21 (configuration not stated),6%
8,CC(C)(CN1CCCCC1)C(=O)CC(SCCS(=O)(=O)O)c1ccccc1 (configuration not stated),9%
9,COC1=CCC23C(=O)C=CC(=O)C2(C1)C(=O)c1ccccc1C3=O (configuration not stated),34%
10,CCCCN(CCCC)c1ccc(N=Nc2ccc(S(=O)(=O)O)cc2)cc1,97% (active)
11,c1ccc2nc3c(nc2c1)sc1ccccc13,42%
12,O=C1c2ccccc2-c2ccc(N=Cc3ccccc3)cc21,2%
13,CNC(=S)N/N=C(/C)CCC/C(C)=N/NC(=S)NC,48%
14,Nc1ccc(/C=C/c2ccc3cccnc3c2)cc1,1%
15,COc1ccc2c3c1OC(C)C31CC(=O)CCC1CC2 (configuration not stated),-3%
16,CCOC(=O)Nc1ccc(C)c(NC(=O)OCC)c1,19%
17,CCN(CC)CCNc1ccc2nc(C)n3c4ccc(OC)cc4c(=O)c1c23,40%
18,C[N+](C)([O-])CCCNc1c2ccccc2nc2cccc([N+](=O)[O-])c12,97% (active)

row,SMILES,growth inhibition
1,O=C(c1cc(=O)c2ccc(O)cc2o1)c1ccc(Cl)cc1Cl,80% (active)
2,CCCNC(=O)OCc1c(COC(=O)NCCC)c(-c2ccc(Cl)c(Cl)c2)n2c1CCC2,-12%
3,O=C(Cc1ccccc1)NN1C(=O)C(Cl)C1c1cc(Br)cc(Br)c1O (configuration not stated),95% (active)
4,CCOC(=O)C(Cc1c2ccccc2cc2ccccc12)(NC(C)=O)C(=O)OCC,1%
5,O=[N+]([O-])/C=C/c1cc2ccc3ccccc3c2[nH]1,88% (active)
6,Fc1ccc(Nc2ccc3ccccc3c2)cc1,25%
7,O=S1(=O)CCC2=CC(C(F)(F)F)=CC(C(F)(F)F)=CN21,93% (active)
8,O=C(Cc1ccccc1)NNc1nc(NNC(=O)c2ccncc2)nc(Nc2ccc([N+](=O)[O-])cc2)n1,34%
9,CCCCS/C(=C(/C#N)C(N)=O)c1cc2c([nH]1)CCCC2,-34%
10,O=C(O)c1ccccc1C(=O)OC1CCc2ccccc2C1 (configuration not stated),13%
11,CCOC(=O)/C(=C\c1cccc(C)c1)C(C)=O,95% (active)
12,NC(=S)N/N=C1\c2ccccc2CCC1CCC1(O)CCc2ccccc2C1=O (configuration not stated),50%
13,Cc1cccc2c(Cl)c3cccc(C)c3nc12,1%
14,CC(C)OC(=O)NNc1c(Cl)cc(Cl)cc1Cl,1%
15,Nc1ccc2c(c1)C(=O)c1c(F)cccc1-2,13%
16,N#CSCC1COc2ccccc2O1 (configuration not stated),87% (active)
17,Cc1ccc(S(=O)(=O)NC(=O)C2C(=O)CC3(CCCCC3)CC2=O)cc1,79% (active)
18,CC1=NN(C(=O)c2ccccc2O)C(=O)/C1=C/c1ccco1,91% (active)
